Screening results from PubChem BioAssay.
Hits are enriched below; roughly 7.9% of the tested compounds scored in any of these assays.
KB-3-1 cytotox: KB-3-1 parental cell cytotoxicity. KB-3-1 viability, CellTiter-Glo ATP luminescence, 72 h. Potency, µM (titrated, usually from 46.1 µM), hits mostly cytotoxic. hit rate 1.4% among 400,000; further: on the % scale 0 is the no-effect control and ±100 the full control effect; nearly all actives have a fitted effect of over 60% in size
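Viability of parental KB-3-1 cells, measured by CellTiter-Glo luminescence, followed a 72 h incubation at 37 °C with pinned compounds in phenol-red-free DMEM containing 10% FBS.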
MCF10A rereplic: induces DNA re-replication in MCF 10a normal breast cells. hit rate 2.9% among 350,000. MCF 10A DNA re-replication, Hoechst nuclear intensity, 48 h. Potency, µM (titrated, usually from 46.1 µM), without a hit: at the highest dose activity, positive = re-replication, hits mostly activators. AID 624296; further: % of control where 0% means no effect; nearly all actives have a fitted effect of over 50% in size
HT1080NT lethal: kills 2HG-producing HT-1080-NT fibrosarcoma cells; Potency, µM (doses to about 46.1 µM), for inactives: at the highest dose activity, negative = less viability, actives largely listed as cytotoxic; hit rate 1.6% among 360,000; HT-1080-NT fibrosarcoma viability, CellTiter-Glo ATP luminescence, 48 h;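 further: NT is the 2HG producing partner of a matched IDH1 knockdown line; 0% = DMSO-treated cells and -100% = media-only wells without cells; nearly all actives have a fitted effect of over 55% in size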
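Fibrosarcoma NT cells, 750 per well in 5% FBS RPMI, were exposed to compound for 48 hours. Viability: CellTiter-Glo luminescence.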
KB-V1 cytotox: KB-V1 MDR subline cytotoxicity. KB-V1 MDR cells viability, CellTiter-Glo, 72 h. Potency, µM (top dose mostly 46.1 µM), actives largely listed as cytotoxic. hit rate 3.4% among 400,000; further: on the % scale 0 is the no-effect control and ±100 the full control effect; nearly all actives have a fitted effect of over 60% in size
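KB-V1, DMEM (no phenol red) + 10% FBS; cpd pin-transferred, titration series; 72 h, 37 degrees C; CellTiter-Glo, luminescence. Data normalized, curve-fit.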
HT1080 IDH1KD tx: HT-1080 IDH1 knockdown cell toxicity (counter line) | HT-1080 IDH1 knockdown viability, ATP luminescence, 48 h | Potency, µM (top dose mostly 46.1 µM), without a hit: at the highest dose activity, negative = toxicity, actives largely listed as cytotoxic | hit rate 2% among 360,000;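 further: 0% = DMSO wells and -100% = cell-free medium wells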
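IDH1KD HT-1080 cells, 750/well, RPMI + 5% FBS; compound pinned after 2 h settling; 48 h, 37 °C; CellTiter-Glo luminescence; % activity normalised to DMSO and no-cell wells; curves fitted, classed by r2 and efficacy.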
SW480 rereplic: inducers of DNA re-replication in SW480 colon cancer cells | hit rate 1.8% among 340,000 | SW480 DNA re-replication, Hoechst DNA content imaging, 48 h | Potency, µM (highest dose often 46.1 µM), inactives show top-dose re-replication activation, hits mostly activators | AID 624297; further: % of control where 0% means no effect; nearly all actives have a fitted effect of over 55% in size
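Readout is total intensity of Hoechst-stained nuclei, excited at 405 nm and collected at 500-530 nm. Compound treatment lasted 48 hr at 37 C in 5% CO2 before staining.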
* = called active by the depositor; i = inactive; u = inconclusive; x = not tested or not shown. The call rests on the fitted dose curve; in most records, active means well fitted curve in the direction sought with a large enough effect; inconclusive means small, poorly fitted or top-dose-only effect, or another doubt; inactive means no such curve, though single readings can be large; an effect the other way counts as inactive or inconclusive. Potency means the concentration at half of the fitted maximal effect.

SMILES	KB-3-1 cytotox	MCF10A rereplic	HT1080NT lethal	KB-V1 cytotox	HT1080 IDH1KD tx	SW480 rereplic
Cc1ccc(Cl)cc1NC(=O)C1CCCN1S(=O)(=O)c1ccc(-c2ccc(=O)[nH]n2)s1 (stereo unspecified)	u	u	-22%	i	u	4µM*
Cc1onc(-c2c(F)cccc2Cl)c1C(=O)NC(=S)NC1CCS(=O)(=O)C1 (stereo unspecified)	i	17%	9%	23µM*	-2%	0%
CCN(CC)c1ccc(NC(=O)c2c(OC)cccc2OC)c(C)c1	i	0%	21%	i	9%	2%
CC[C@]12c3[nH]c4ccc(OC)cc4c3CCN1C(=O)C(CC(=O)NCC13CC4CC(CC(C4)C1)C3)C[C@@H]2C(=O)N1CCN(C(=O)c2ccco2)CC1 (stereo partly specified)	i	u	-29%	i	u	u
Nc1nc(SCc2ccccc2)c2ncn(C3CCCCC3)c2n1	i	u	u	i	-12%	5%
Cc1ccc(S(=O)(=O)c2cc3ccccc3oc2=O)cc1	u	u	-23%	i	u	-10%
O=C(NCC(c1ccc2c(c1)OCO2)N1CCN(c2ccccc2)CC1)c1ccccc1 (stereo unspecified)	i	x	x	i	x	x
Cc1ccc(S(=O)(=O)N2Cc3ccccc3CC2C(=O)N(C)C)cc1 (stereo unspecified)	i	x	6%	i	0%	x
N#CCCN(Cc1cccnc1)C(=S)NC(=O)c1ccccc1	i	-1%	-2%	i	0%	-3%
Cc1cc(S(=O)(=O)NCc2ccccc2)ccc1OCC(=O)Nc1cccc([N+](=O)[O-])c1	i	u	-21%	13µM*	u	-12%
CC(C)N(C(=O)[C@H]1C[C@H](CC(=O)NCCN2CCOCC2)C(=O)N2CCc3c([nH]c4cc(-c5ccco5)ccc34)[C@]12C)C(C)C	i	-38%	-21%	i	-13%	16µM*
O=c1[nH]c2ccc(Cl)cc2c(-c2ccccc2)c1N1CCN(CCO)CC1	i	24%	11µM*	i	u	5%
CC(C)OC(=O)c1cccc(NC(=O)c2ccccc2)c1	i	u	-3%	12µM*	-6%	6%
O=C(N/N=C/c1ccc(Cl)cc1)c1ccc2c(c1)OCO2	i	17%	u	i	u	u
O=c1[nH]c(-c2ccc(-c3cccc(Cl)c3)o2)nc2ccccc12	i	10µM*	x	i	x	11%
C=C1C=C(C)n2ncc(C(=O)Nc3cccc4cnccc34)c2N1	u	x	x	i	x	x
Cc1nn(S(=O)(=O)c2cccc([N+](=O)[O-])c2)c(C)c1S(=O)(=O)N1CCOCC1	i	6%	6%	i	16%	2%
O=C(NCc1ccco1)c1sc(=S)n2c1[nH]c(=O)c1ccccc12	u	u	-26%	21µM*	u	2%
COc1ccccc1NC(=O)C1CCCN1C(=O)Nc1ccc(F)cc1 (stereo unspecified)	i	3%	4%	i	5%	-7%
Cc1onc(-c2c(Cl)cccc2Cl)c1C(=O)N1CCCc2ccccc21	i	-4%	-26%	i	-23%	3%
CCCc1cc(N2CCCC(C(=O)Nc3cc(Cl)ccc3OC)C2)n2ncnc2n1 (stereo unspecified)	i	17%	14%	13µM*	-2%	-10%
Cc1ccc(NC(=O)CSc2nc(NS(=O)(=O)c3ccc(C)cc3)cc(=O)[nH]2)cc1	i	u	-24%	4.1µM*	-20%	0%
COc1ccc(/C=C/C(=O)c2ccc([N+](=O)[O-])o2)cc1	18µM*	2.3µM*	u	u	18µM*	12µM*
COc1cc2c(cc1OC)n(Cc1cccc(C(F)(F)F)c1)c(=O)n1nc(-c3ccccc3)nc21	i	x	x	u	x	x
COC(=O)c1[nH]c2ccc(Br)cc2c1NC(=O)C(C)N1CCN(C2CCCCC2)CC1 (stereo unspecified)	u	7%	u	u	21µM*	u
